Reference: PubChem BioAssay (EPA / NIEHS)
Results filed as inconclusive are left out. Calls of active or inactive are those of the source. The calls were made as follows: active = hit-call score of the fitted dose curve at least 0.9, where 1 is the maximum; inconclusive = response in the unintended direction; inactive = score below 0.9.

The molecules below were run against Retinoic acid receptor alpha (Homo sapiens) (UniProt P10276) (assay: ATG_RARa_TRANS: Attagene TRANS-FACTORIAL HepG2 Assay for human Retinoic Acid Receptor alpha (RARa) (AID 2283005)).
Summary of the method: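 HepG2 cells transiently transfected with multiple reporter units expressing chimeric RARα-GAL4 fusion, with GAL4-UAS-driven reporters. After 24 h compound exposure, reporter mRNA induction quantified by RT-PCR and capillary electrophoresis with fluorescent labeling; gain-of-signal fitted relative to DMSO control.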

Sequence of Retinoic acid receptor alpha (Homo sapiens) (P10276 whole entry, looked up, the tested form may be a part): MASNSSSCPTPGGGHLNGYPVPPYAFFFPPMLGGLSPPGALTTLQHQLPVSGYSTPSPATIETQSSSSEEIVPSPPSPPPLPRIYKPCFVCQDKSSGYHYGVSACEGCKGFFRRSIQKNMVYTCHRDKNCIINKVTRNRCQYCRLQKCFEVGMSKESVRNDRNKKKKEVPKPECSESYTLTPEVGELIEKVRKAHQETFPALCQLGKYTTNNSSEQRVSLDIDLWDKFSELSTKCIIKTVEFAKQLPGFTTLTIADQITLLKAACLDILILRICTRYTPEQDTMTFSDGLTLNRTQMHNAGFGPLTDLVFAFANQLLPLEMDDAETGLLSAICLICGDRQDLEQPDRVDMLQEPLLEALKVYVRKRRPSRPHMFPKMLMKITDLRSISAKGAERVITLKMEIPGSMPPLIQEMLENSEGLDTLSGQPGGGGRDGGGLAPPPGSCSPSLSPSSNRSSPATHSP

Structure (SMILES)	outcome
CC(C)CO	inactive
Cn1cccc1	inactive
COCC(=O)O	inactive
CC1(C)[C@@H]2CC[C@@]1(C)C(=O)C2	inactive
CCCCC(=O)O	inactive
C=C(C)C1CC=C(C)C(OC(C)=O)C1 (stereo unspecified)	inactive
CCc1cccc(CC)c1	inactive
CCC[Si](OC)(OC)OC	inactive
Cn1ccnc1	inactive
CCOc1ccc(NC(N)=O)cc1	inactive

Each molecule was assayed against Peroxisome proliferator-activated receptor gamma (Homo sapiens) (UniProt P37231) (assay: ATG_PPARg_TRANS: Attagene TRANS-FACTORIAL HepG2 Assay for human Peroxisome Proliferator-activated Receptor-gamma (PPARg) (AID 2283007)).
Summary of the method: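 Gain-of-signal endpoint relative to DMSO, derived from reporter mRNA levels quantified by RT-PCR and capillary electrophoresis. Cells were HepG2 transiently expressing a chimeric NR-Gal4 construct with GAL4-UAS reporters, exposed to chemicals for 24 h.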

Sequence of Peroxisome proliferator-activated receptor gamma (Homo sapiens) (P37231 whole entry, looked up, the tested form may be a part): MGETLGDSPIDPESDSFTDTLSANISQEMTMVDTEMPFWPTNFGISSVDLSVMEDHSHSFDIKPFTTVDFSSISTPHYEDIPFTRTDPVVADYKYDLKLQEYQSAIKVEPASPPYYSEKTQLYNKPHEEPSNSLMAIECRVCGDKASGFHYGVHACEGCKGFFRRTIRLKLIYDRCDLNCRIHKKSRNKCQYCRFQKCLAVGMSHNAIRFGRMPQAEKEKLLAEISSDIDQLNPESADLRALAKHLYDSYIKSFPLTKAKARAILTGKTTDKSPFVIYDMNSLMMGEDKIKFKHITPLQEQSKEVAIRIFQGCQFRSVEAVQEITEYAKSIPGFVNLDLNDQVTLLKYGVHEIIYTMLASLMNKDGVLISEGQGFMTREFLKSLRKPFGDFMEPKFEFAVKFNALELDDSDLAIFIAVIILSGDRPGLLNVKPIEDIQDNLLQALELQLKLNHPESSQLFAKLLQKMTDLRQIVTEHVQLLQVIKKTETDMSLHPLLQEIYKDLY

Structure (SMILES)	outcome	AC50
CCCCCCO	inactive	–
CO[Si](C)(C)OC	inactive	–
CC1CCC(C(C)(C)S)C(=O)C1 (stereo unspecified)	–	81.1 µM (active)
CCCCCCOc1ccc(N)cc1	inactive	–
c1ccc(-c2nc3ccccc3[nH]2)cc1	inactive	–
Cn1cccc1	inactive	–
CCCCNC(=S)NCCCC	inactive	–
CCN1CCCC1=O	inactive	–
COCC(=O)O	inactive	–
CC(=O)/C=C/C1C(C)=CCCC1(C)C (stereo unspecified)	–	42.1 µM (active)
N=C1C=CC(=C(c2ccc(N)cc2)c2ccc(N)cc2)C=C1	–	31.9 µM (active)
CC(C)c1ccc(O)c(C(C)C)c1	inactive	–
CC1=CCC(C(C)C)C=C1 (stereo unspecified)	inactive	–
C=C(C)C1CC=C(C)C(OC(C)=O)C1 (stereo unspecified)	inactive	–
CCc1cccc(CC)c1	inactive	–
CC(C)(C)N	inactive	–
O=C(Oc1ccccc1)c1ccccc1O	inactive	–
CCCCCCCCCC(C)=O	inactive	–
CCCC(CC)c1ccccc1 (stereo unspecified)	inactive	–
NNS(=O)(=O)c1ccc(Oc2ccc(S(=O)(=O)NN)cc2)cc1	inactive	–
CCCCOCC(C)O (stereo unspecified)	inactive	–
CC(C)(c1ccccc1)c1ccc(Nc2ccc(C(C)(C)c3ccccc3)cc2)cc1	inactive	–
[Cl][Eu]([Cl])[Cl]	inactive	–
CCOc1ccc(NC(N)=O)cc1	inactive	–
CCCCNS(=O)(=O)c1ccccc1	inactive	–
CC1CCC(=O)C1=O (stereo unspecified)	inactive	–

These molecules were tested against Nuclear receptor subfamily 1 group I member 2 (Homo sapiens) (UniProt O75469) (assay: ATG_PXR_TRANS: Attagene TRANS-FACTORIAL HepG2 Assay for human Pregnane X Receptor (PXR) (AID 2283008)).
Summary of the method: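 Fluorescence intensity of FAM-labelled, HpaI-digested reporter amplicons, separated by capillary electrophoresis, quantifies induction. HepG2 cells with PXR-Gal4 trans-reporter system were exposed 24 h; DMSO defines baseline.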

Sequence of Nuclear receptor subfamily 1 group I member 2 (Homo sapiens) (O75469 whole entry, looked up, the tested form may be a part): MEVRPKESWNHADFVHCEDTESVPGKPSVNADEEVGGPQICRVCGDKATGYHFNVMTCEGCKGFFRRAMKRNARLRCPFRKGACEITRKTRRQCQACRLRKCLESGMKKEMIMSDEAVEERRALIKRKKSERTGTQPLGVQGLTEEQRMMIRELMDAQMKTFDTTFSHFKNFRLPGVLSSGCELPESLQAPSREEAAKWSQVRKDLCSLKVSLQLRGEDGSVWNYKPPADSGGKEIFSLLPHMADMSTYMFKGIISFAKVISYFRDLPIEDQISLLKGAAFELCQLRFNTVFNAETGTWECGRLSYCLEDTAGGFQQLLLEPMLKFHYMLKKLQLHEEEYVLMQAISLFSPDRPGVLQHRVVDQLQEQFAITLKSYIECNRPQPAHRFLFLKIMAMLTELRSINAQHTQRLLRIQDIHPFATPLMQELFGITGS

Structure (SMILES)	outcome	AC50
CC(C)=NNC(N)=S	inactive	–
CO[Si](C)(C)OC	inactive	–
CC1CCC(C(C)(C)S)C(=O)C1 (stereo unspecified)	–	1.89 µM (active)
C=C1C[C@H]2[C@@H]3C=C(C)C4=CC(=O)CC[C@]4(C)[C@H]3CC[C@]2(C)[C@@]1(OC(C)=O)C(C)=O	inactive	–
CCCCCCOc1ccc(N)cc1	inactive	–
c1ccc(-c2nc3ccccc3[nH]2)cc1	–	23.4 µM (active)
Cn1cccc1	inactive	–
CCCCNC(=S)NCCCC	inactive	–
CCN1CCCC1=O	inactive	–
CC(=O)/C=C/C1C(C)=CCCC1(C)C (stereo unspecified)	–	2.79 µM (active)
N=C1C=CC(=C(c2ccc(N)cc2)c2ccc(N)cc2)C=C1	inactive	–
CC(C)c1ccc(O)c(C(C)C)c1	–	6.58 µM (active)
CC1(C)[C@@H]2CC[C@@]1(C)C(=O)C2	inactive	–
CC1=CCC(C(C)C)C=C1 (stereo unspecified)	–	7.16 µM (active)
C=C(C)C1CC=C(C)C(OC(C)=O)C1 (stereo unspecified)	inactive	–
CC(C)(C)N	inactive	–
O=C(Oc1ccccc1)c1ccccc1O	inactive	–
CCCCCCCCCC(C)=O	inactive	–
CCCC(CC)c1ccccc1 (stereo unspecified)	inactive	–
NNS(=O)(=O)c1ccc(Oc2ccc(S(=O)(=O)NN)cc2)cc1	inactive	–
CCCCOCC(C)O (stereo unspecified)	inactive	–
CC1CC(=O)CC(C)(C)C1 (stereo unspecified)	inactive	–
CCC[Si](OC)(OC)OC	inactive	–
CC(C)(c1ccccc1)c1ccc(Nc2ccc(C(C)(C)c3ccccc3)cc2)cc1	inactive	–
[Cl][Eu]([Cl])[Cl]	inactive	–
CCCCNS(=O)(=O)c1ccccc1	inactive	–

These molecules were tested against human Retinoic Acid Receptor gamma (RARg), RARG (gene 5916) (UniProt P13631) (assay: ATG_RARg_TRANS: Attagene TRANS-FACTORIAL HepG2 Assay for human Retinoic Acid Receptor gamma (RARg) (AID 2283009)).
Summary of the method: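 HepG2 transiently transfected with GAL4-UAS reporter units and chimeric NR-Gal4 constructs; 24 h compound exposure. Reporter mRNA quantified by RT-PCR, FAM labeling, HpaI digestion and capillary electrophoresis; gain-of-signal versus DMSO.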

Sequence of human Retinoic Acid Receptor gamma (RARg), RARG (gene 5916) (P13631 whole entry, looked up, the tested form may be a part): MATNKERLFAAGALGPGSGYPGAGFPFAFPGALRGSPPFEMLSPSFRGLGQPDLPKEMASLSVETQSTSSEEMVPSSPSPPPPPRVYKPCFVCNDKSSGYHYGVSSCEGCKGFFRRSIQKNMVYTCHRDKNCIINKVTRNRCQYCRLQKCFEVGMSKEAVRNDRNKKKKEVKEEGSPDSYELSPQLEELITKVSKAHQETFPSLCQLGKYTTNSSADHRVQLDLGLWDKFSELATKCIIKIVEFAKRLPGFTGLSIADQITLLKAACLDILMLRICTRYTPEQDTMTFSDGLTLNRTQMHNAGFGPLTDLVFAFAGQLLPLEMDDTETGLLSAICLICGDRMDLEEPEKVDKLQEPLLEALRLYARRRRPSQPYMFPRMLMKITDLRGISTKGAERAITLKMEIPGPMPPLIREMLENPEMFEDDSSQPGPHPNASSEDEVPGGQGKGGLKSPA

Structure (SMILES)	outcome
CC(=O)CC(=O)Nc1ccccc1C	inactive
CCCCNC(=S)NCCCC	inactive
N=C1C=CC(=C(c2ccc(N)cc2)c2ccc(N)cc2)C=C1	inactive
CC(C)c1ccc(O)c(C(C)C)c1	inactive
CC1(C)[C@@H]2CC[C@@]1(C)C(=O)C2	inactive
CCCCC(=O)O	inactive
C=C(C)C1CC=C(C)C(OC(C)=O)C1 (stereo unspecified)	inactive
CCc1cccc(CC)c1	inactive
CCCC(CC)c1ccccc1 (stereo unspecified)	inactive
CCCCOCC(C)O (stereo unspecified)	inactive
CC1CC(=O)CC(C)(C)C1 (stereo unspecified)	inactive
CCC[Si](OC)(OC)OC	inactive
CCOc1ccc(NC(N)=O)cc1	inactive
O=C(Cl)c1ccc(C(=O)Cl)cc1	inactive
